# Experimental data: PubChem BioAssay AID720524 (National Center for Advancing Translational Sciences (NCATS), 2013)
# Screen size: about 1,400 compounds; about 1,000 (71%) were called active. Roughly 12% stayed inconclusive and do not appear here. The call rests on the fitted dose curve; in most records, active means well fitted inhibition curve with a large enough effect; inconclusive means small, poorly fitted or top-dose-only effect; inactive means no such curve, though single readings can be large or run the other way. So high a share suggests a set chosen from earlier hits. The list is a sample of the results.
# Assay: Nrf2 qHTS screen for inhibitors: Nrf2 A549 ARE-Fluc Confirmation Assay for Hit Validation; further: nearly all actives have a fitted effect of over 65% in size
# Details: A549 ARE-firefly luciferase reporter, luminescence
# Source text: Nrf2 is a transcription factor that maintains cellular redox homoestasis and protects cells from xenobiotics. Nrf2 binds to the antioxidant response element (ARE) to induce gene expression of a broad spectrum of genes that encode for antioxidants. […] Finding a small molecule that act as an inhibitor of Nrf2 function would represent a novel therapeutic target that could lead to improvement in survival of patients undergoing chemo- and/or radio- therapy.
# In collaboration with the Biswal laboratory, a cell based, luminescence assay (BugLite) was developed to detect the Nrf2 activity using the A549 ARE_Fluc cells (AID 493153). This assay was coupled with a fluorescence based (CellTiter Fluor) cytotoxicity assay to identify and exclude toxic compounds. This coupled assay was used to evaluate selected compounds for hit validation. The data herein is the result of the BugLite assay where decrease in luminescence signal = inhibition of Nrf2 activation. Inhibition is the desired outcome for this assay.
# NIH Chemical Genomics Center [NCGC]
# NIH Molecular Libraries Probe Centers Network [MLPCN]
# Assay Submitter (PI): Shyam Biswal, Johns Hopkins University
# [1] Shibata T., et al., Genetic alteration of Keap1 confers constitutive Nrf2 activation and resistance to chemotherapy in gallbladder cancer. Gastroenterology, 2008.
# [2] Sjoblom T., et al., The consensus coding sequences of human breast and colorectal cancers. Science, 2006.
# Five uL of cell suspension was dispensed into 1536-well white TC-treated plate using the Kalypsys dispenser to achieve a density of 5000 cells/well in all columns except column 1. The plates were incubated at 37deg C at 5% CO2 for 2 hours before 23 nL of compounds were added with the Kalypsys pin tool equipped with a 1,536-pin array. The control compounds Budesonide and Staurosporine were added at a concentration of 2mM. Budesonide was also added as a 1:10 titration, starting at 200uM, to achieve the dose-response control signal. The plates were incubated for 18-24 hour at 37deg C, 5% CO2 followed by a 5ul addition of 5% FBS OPTI-MEM growing media in column 1 as negative control. One microliter of 5x CellTiter Fluor (Promega) was added to each well and the assay plates were incubated at 37deg C, 5% CO2 for 30 minutes. The fluorescence signal was read using the PerkinElmer ViewLux plate reader (Ex = 405 nm /Em = 525 nm) for a 3 second exposure. After the signal was taken, 3 uL of 3x BugLite was dispensed into all wells. The plates were then incubated at room temperature for 15 minutes. A second ViewLux read (40 sec exposure) was performed to detect the luminescence signal. Cytotoxicity was assessed through the first fluorescent read while biochemical activity against Nrf2 was measured in the luminescent read. The data was normalized to the positive and negative controls.
# Potency means the concentration at half of the fitted maximal effect.
row,Structure (SMILES),Potency
1,CCC(C)(O)C(=O)OC1C(=O)OC2CC3C(C)=CC(=O)C(O)C3(C)C3C4(O)OCC23C1C(C)C4O (stereo not given),0.58 µM (active)
2,c1ccc2c(c1)[I+]c1ccccc1-2,0.206 µM (active)
3,CC[C@H]1CN2CCc3cc(OC)c(OC)cc3[C@@H]2C[C@@H]1C[C@H]1NCCc2cc(OC)c(OC)cc21,0.146 µM (active)
4,COC1C(O)C(C)OC(OC2CCC3(C=O)C(CCC4C3CCC3(C)C(C5=CC(=O)OC5)CCC43O)C2)C1O (stereo not given),0.0116 µM (active)
5,C[C@]12CC[C@H](O)C[C@H]1CC[C@@H]1C2CC[C@]2(C)[C@@H](C3=CC(=O)OC3)[C@@H](O)C[C@]12O (stereo not given in full),1.64 µM (active)
